RE007 growth inh: qHTS Assay for Inhibitors of the HIV-1 protein Vpr; S. pombe RE007 Vpr strain, BacTiter-Glo ATP luminescence, 24 h; Potency, µM (highest dose often 92.2 µM), inactives show at the top dose activity change, negative = less growth, hits mostly inhibitors; 0.21% of 360,000 active; AID 651644, 2012; active = well fitted falling curve with a large enough effect; inconclusive = small, poorly fitted or top-dose-only effect; inactive = no such curve, though single readings can be large or run the other way; also: potency is read from the fitted curve at half-maximal effect; % is scaled to controls: 0 for no effect and ±100 for the full control effect; nearly all actives have a fitted effect of over 50% in size
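Fission yeast strain RE007, carrying one chromosomally integrated HIV-1 vpr copy, was seeded at OD 0.01 in PMG+AL medium with 23 nL pinned compound. After 24 h at 30 °C and 99% humidity, viability was read by BacTiter-Glo luminescence.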
TbPYK inhibitor: qHTS of Trypanosoma Brucei Inhibitors. 0.12% of 410,000 active. pyruvate kinase (Trypanosoma brucei), Q57TT1. TbPYK enzyme, Kinase-Glo Plus ATP luminescence, 45 min. Potency, µM (series often up to 76.8 µM), for the others: top-dose activity, negative = inhibition, usual class: inhibitors; also: potency is read from the fitted curve at half-maximal effect; % is scaled to controls: 0 for no effect and ±100 for the full control effect; nearly all actives have a fitted effect of over 50% in size
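Quantitative HTS: titrated library compounds versus trypanosomal pyruvate kinase in TEA buffer (pH 7.2) containing KCl, MgCl2, BSA and Tween-20. Reactions were initiated with ADP, 130 uM final. Kinase-Glo Plus luminescence was read after 45 min at RT.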
CHX counter: Cycloheximide Counterscreen for Small Molecule Inhibitors of Shiga Toxin; cell reporter, cycloheximide protein synthesis inhibition counterscreen; max response, %; 12% of 300,000 active; in the data active = max response mostly above about 13%, no sharp cut-off; inactive = mostly below about 14%; also: read at 38.3 µM for the half of the compounds with a filed dose; 0% is about no effect
LmPK inh: qHTS Assay for Inhibitors of Leishmania Mexicana Pyruvate Kinase (LmPK); purified LmPK, Kinase-Glo ATP luminescence, 1 h; Potency, µM (doses to about 57.5 µM), without a hit: at the top dose activity change, negative = inhibition, actives largely listed as inhibitors; 0.37% of 290,000 active; also: potency is read from the fitted curve at half-maximal effect; % is scaled to controls: 0 for no effect and ±100 for the full control effect
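Purified LmPK (0.1 nM) with 0.5 mM PEP and 0.1 mM ADP in imidazole buffer pH 7.2 with MgCl2/KCl, 1 h at room temperature. ATP formed was read by luciferase luminescence and normalized to no-enzyme and uninhibited controls.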
FBPA Giardia inh: qHTS Assay for Inhibitors of Fructose-1,6-bisphosphate Aldolase from Giardia Lamblia; A8B2U2; purified Giardia FBPA; Potency, µM (highest dose often 59.6 µM), for the others: at the top dose activity, negative = inhibition, most hits filed as inhibitors; 0.71% of 290,000 active; also: potency is read from the fitted curve at half-maximal effect; % is scaled to controls: 0 for no effect and ±100 for the full control effect; nearly all actives have a fitted effect of over 55% in size
Target sequence (A8B2U2 whole entry, looked up): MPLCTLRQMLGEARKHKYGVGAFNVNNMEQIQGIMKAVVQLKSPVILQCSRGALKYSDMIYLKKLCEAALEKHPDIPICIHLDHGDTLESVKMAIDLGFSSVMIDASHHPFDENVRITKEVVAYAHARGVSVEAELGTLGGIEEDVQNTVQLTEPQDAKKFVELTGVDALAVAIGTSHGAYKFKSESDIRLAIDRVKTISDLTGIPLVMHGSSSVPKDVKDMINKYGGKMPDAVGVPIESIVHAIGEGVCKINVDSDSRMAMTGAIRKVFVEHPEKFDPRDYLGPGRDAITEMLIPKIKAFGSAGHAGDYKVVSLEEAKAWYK
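40 nM FBPA preincubated 10 min at RT with compound (up to 57.5 uM final), then substrate plus GAPDH/TPI/NAD/arsenate coupling and diaphorase/resazurin added. Fluorescence read after 20 min at RT, 525/598 nm.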
Shiga inhibitor: A qHTS for Small Molecule Inhibitors of Shiga Toxin; Vero cells, Shiga toxin protein synthesis inhibition reporter; inhibition, % at 38.7 µM; 9.2% of 290,000 active; in the data active = inhibition mostly above about 28%, no sharp cut-off; inactive = mostly below about 43%; also: 0% is about no effect
* = called active by the depositor. The sample as a whole holds a higher share of hits than the screen did. Unless noted, calls follow the shape of the dose curve; as a rule, active = well fitted curve in the direction sought with a large enough effect; inconclusive = small, poorly fitted or top-dose-only effect, or another doubt; inactive = no such curve, though single readings can be large; an effect the other way counts as inactive or inconclusive.

For COC(=O)c1sc(-c2ccc(Cl)cc2)cc1N the results were RE007 growth inh -7%, TbPYK inhibitor 4%, CHX counter 66*, LmPK inh 2%, FBPA Giardia inh -4% and Shiga inhibitor 80*.
Screening CN(C)CC1CC/C(=C\c2ccc(O)cc2)C1=O (configuration not stated) returned RE007 growth inh 11µM* and TbPYK inhibitor inconclusive.
`O=C(Nc1nnc(-c2ccccc2Cl)o1)c1nc2ccccc2s1` gave RE007 growth inh -8%, TbPYK inhibitor 1%, CHX counter 14*, LmPK inh 1%, FBPA Giardia inh inconclusive and Shiga inhibitor 22*.
For COc1ccc(Nc2nnc(SCC3CCCO3)s2)cc1 (configuration not stated) the results were RE007 growth inh -14%, TbPYK inhibitor -3%, CHX counter 24*, LmPK inh 0%, FBPA Giardia inh -11% and Shiga inhibitor 54.
For Cc1ccc(C(=O)N2CCc3cc(CNC(=O)c4ccccc4F)ccc32)cc1 the results were TbPYK inhibitor 8%.
`Nc1ccccc1Nc1cc(-c2ccccc2)nn1-c1ccccc1` gave RE007 growth inh -25%, TbPYK inhibitor -6%, CHX counter 18*, LmPK inh -3%, FBPA Giardia inh -4% and Shiga inhibitor 48.
`Cc1ccc(S(=O)(=O)C=CS(=O)(=O)c2ccc(C)cc2)cc1` gave RE007 growth inh 1.4µM* and TbPYK inhibitor inconclusive.
Screening Cc1cc(C)c2c(c1)/C(=N/NC(=O)c1cc(C)oc1C)CCC2 returned RE007 growth inh -13%, TbPYK inhibitor -8%, CHX counter 36*, LmPK inh 1%, FBPA Giardia inh 16% and Shiga inhibitor 26.
O=C(c1ccccn1)N1CCCC(N2CCN(c3cccc(C(F)(F)F)c3)CC2)C1 (configuration not stated) was read as RE007 growth inh -11%, TbPYK inhibitor 6%, CHX counter 20*, LmPK inh -2%, FBPA Giardia inh -7% and Shiga inhibitor 41*.
For COCCNc1ncnc2c1ncn2[C@H]1CN(Cc2ccco2)C[C@@H](CO)O1 the results were RE007 growth inh 1% and TbPYK inhibitor -6%.
For Cc1cccc(CNC(=O)Cn2c(-c3cccs3)cc3ccccc32)c1 the results were TbPYK inhibitor 8%.
Screening Nc1cc(=O)[nH]c(SCC(=O)N2CCC(Cc3ccccc3)CC2)n1 returned RE007 growth inh -10% and TbPYK inhibitor 3%.
Screening O=C(Nc1nc2ccc(F)cc2s1)c1cccc(S(=O)(=O)N2CCc3ccccc32)c1 returned RE007 growth inh 5%, TbPYK inhibitor -2%, CHX counter 24*, LmPK inh -1%, FBPA Giardia inh 2% and Shiga inhibitor 35.
Nc1ccc(O)c2c1C(=O)c1ccccc1C2=O was read as RE007 growth inh inconclusive, TbPYK inhibitor -21%, CHX counter 22*, LmPK inh -29%, FBPA Giardia inh inconclusive and Shiga inhibitor 36*.
Screening Cc1c(C(=O)OCCOc2ccccc2)[nH]c2c1C(=O)CCC2 returned RE007 growth inh 8%, TbPYK inhibitor -7%, CHX counter 29*, LmPK inh 2%, FBPA Giardia inh -10% and Shiga inhibitor 47*.
For CC(C)NCc1cccc([N+](=O)[O-])c1 the results were RE007 growth inh 3%, TbPYK inhibitor 3%, CHX counter -4, LmPK inh -10%, FBPA Giardia inh -24% and Shiga inhibitor -8.
For O=C(Nc1ccccc1F)C1COc2ccccc2O1 (configuration not stated) the results were RE007 growth inh -12%, TbPYK inhibitor -1%, CHX counter 33*, LmPK inh -2%, FBPA Giardia inh 12% and Shiga inhibitor 43*.
Screening FC(F)(F)c1ccccc1-c1nccc(N2CCNCC2)n1 returned FBPA Giardia inh 5%.
`Cn1ncc(Cl)c1C(=O)Nc1ccc2c(c1)CCC2` gave RE007 growth inh -11%, TbPYK inhibitor -5%, CHX counter 44*, LmPK inh -7%, FBPA Giardia inh 2% and Shiga inhibitor 77*.
CCN(CCCNC(=O)CSc1cc(=O)n(CC)c2ccccc12)c1cccc(C)c1 was read as TbPYK inhibitor 0%.
For CCCC12CN3CC(CCC)(CN(C1)C3c1c(C)[nH]c(=O)[nH]c1=O)C2=O (configuration not stated) the results were TbPYK inhibitor -5%.
c1ccc2c(CCC3CCNCC3)c[nH]c2c1 was read as TbPYK inhibitor 5%.
Screening CCN(CC)C(=O)Cn1c(=O)n(-c2ccc(OC)cc2OC)c(=O)c2c(C)c(C(=O)N(CC)CC)sc21 returned TbPYK inhibitor 1%.
Screening CNC(=O)c1c(NC(=O)/C=C/c2ccccc2Cl)sc2c1CCC2 returned TbPYK inhibitor 2%.
For COc1ccc(-n2nc3cc(C)c(NC(=S)NC(=O)c4ccccc4C)cc3n2)cc1 the results were RE007 growth inh 17%, TbPYK inhibitor 1%, CHX counter 30*, LmPK inh 3%, FBPA Giardia inh 6% and Shiga inhibitor 112*.
For O=C(/C=C/c1ccco1)c1cccnc1 the results were TbPYK inhibitor -12%, CHX counter 5, LmPK inh -2%, FBPA Giardia inh 2% and Shiga inhibitor -4.
For CCCn1c(-c2ccc(F)cc2)nc2c(N3CCCN(Cc4ccccc4)CC3)nc(C)nc21 the results were FBPA Giardia inh -5%.
For Cc1cc(N)n2ncc(-c3ccccc3)c2n1 the results were RE007 growth inh -20%, TbPYK inhibitor 0%, CHX counter 58*, LmPK inh -5%, FBPA Giardia inh 0% and Shiga inhibitor 72*.
Screening CCCN(C(=O)c1sc2nc3n(c(=O)c2c1C)CCCC3)c1ccccc1C returned TbPYK inhibitor -1%.
